Active and inactive are the calls of the source. How the source made its calls: active means hit-call score of the fitted dose curve at least 0.9, where 1 is the maximum; inactive means score below 0.9.
Legend:
Conditions in all cases: mRNA level, 48 h; actives raise or lower the signal
[1] = read-out: ATP-citrate lyase (ACLY), ACLY (gene 47); test: LTEA_HepaRG_ACLY: Life Technologies and Expression Analysis (LTEA) Assay for ATP-citrate lyase (ACLY) using HepaRG (AID 2283466)
Summary of the method: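 HepaRG, 48 h exposure, 8-pt half-log dilutions (top 100 uM), 0.5% DMSO. Readout: ACLY mRNA, TaqMan qRT-PCR, housekeeping-normalized (ACTB/GAPDH/POLR2A). Bidirectional curve fit vs DMSO.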

[2] = read-out: Peroxisomal acyl-coenzyme A oxidase 1 (ACOX1) gene, ACOX1 (gene 51); test: LTEA_HepaRG_ACOX1: Life Technologies and Expression Analysis (LTEA) Assay for Peroxisomal acyl-coenzyme A oxidase 1 (ACOX1) gene using HepaRG (AID 2283467)
Summary of the method: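 Measured by qRT-PCR against three housekeeping genes: ACOX1 transcript change in human HepaRG cells after 48 h dosing. Concentrations ran up to 100 uM in half-log steps. Curves were fitted bidirectionally relative to 0.5% DMSO.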

[3] = read-out: Bcl-2 (BAD) gene, BAD (gene 572); test: LTEA_HepaRG_BAD: Life Technologies and Expression Analysis (LTEA) Assay for Bcl-2 (BAD) gene using HepaRG (AID 2283469)
Summary of the method: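 BAD transcript change, measured by qRT-PCR against three housekeeping genes and fitted in both directions relative to 0.5% DMSO, after 48 h chemical treatment of human HepaRG liver cells at concentrations up to 100 uM.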

[4] = read-out: Bcl-2 (BAX) gene, BAX (gene 581); test: LTEA_HepaRG_BAX: Life Technologies and Expression Analysis (LTEA) Assay for Bcl-2 (BAX) gene using HepaRG (AID 2283470)
Summary of the method: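 HepaRG (human liver), 48 h exposure, duplicate wells. 8-pt curve, half-log from 100 uM, 0.5% DMSO. BAX transcript by TaqMan qRT-PCR; ACTB/GAPDH/POLR2A normalization; gain or loss vs DMSO baseline.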

[5] = read-out: adenosine kinase (ADK) gene, ADK (gene 132); test: LTEA_HepaRG_ADK: Life Technologies and Expression Analysis (LTEA) Assay for adenosine kinase (ADK) gene using HepaRG (AID 2283471)
Summary of the method: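 Differentiated HepaRG cells dosed 48 h in serum-free induction medium, 0.5% DMSO vehicle, eight half-log concentrations from 100 uM, in duplicate. ADK mRNA by TaqMan qRT-PCR normalised to ACTB, GAPDH, POLR2A; bidirectional fit versus DMSO.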

[6] = read-out: Alpha-fetoprotein (AFP) gene, AFP (gene 174); test: LTEA_HepaRG_AFP: Life Technologies and Expression Analysis (LTEA) Assay for Alpha-fetoprotein (AFP) gene using HepaRG (AID 2283472)
Summary of the method: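 HepaRG, single lot; 48 h post-plating -> serum-free induction medium; cpd 8-pt, 100 uM top, half-log, 0.5% DMSO, duplicate, 48 h. RNA -> qRT-PCR AFP, norm ACTB/GAPDH/POLR2A. Bidirectional fit vs DMSO.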

BCL2L11 (gene 10018) = test: LTEA_HepaRG_BCL2L11: Life Technologies and Expression Analysis (LTEA) Assay for Bcl-2 (BCL2L11) gene using HepaRG (AID 2283473)
Summary of the method: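 HepaRG, 48 h exposure, 8-pt half-log series from 100 uM in 0.5% DMSO, duplicates; qRT-PCR (Fluidigm TaqMan) for BCL2L11, housekeeping-normalized; bidirectional curve fit relative to DMSO baseline.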

[7] = read-out: Apolipoprotein A-V (APOA5) gene, APOA5 (gene 116519); test: LTEA_HepaRG_APOA5: Life Technologies and Expression Analysis (LTEA) Assay for Apolipoprotein A-V (APOA5) gene using HepaRG (AID 2283474)
Summary of the method: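 HepaRG, 48 h chemical exposure in serum-free induction medium, 8-pt half-log series (top 100 uM), 0.5% DMSO vehicle, duplicates. Readout: APOA5 mRNA by qRT-PCR, housekeeping-normalized; bidirectional fit vs DMSO baseline.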

[8] = read-out: Apoptosis regulator Bcl-2 (Homo sapiens) (UniProt P10415); test: LTEA_HepaRG_BCL2: Life Technologies and Expression Analysis (LTEA) Assay for Bcl-2 gene using HepaRG (AID 2283475)
Summary of the method: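 HepaRG, plated 48 h then switched to serum-free induction medium; dosed 48 h, 8 conc. (max 100 uM, half-log steps), duplicate, 0.5% DMSO. Lysis in RLT, RNA isolated, TaqMan qRT-PCR for BCL2; ACTB/GAPDH/POLR2A normalisation; bidirectional fit vs DMSO.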

[9] = read-out: Bcl-2 (BID) gene, BID (gene 637); test: LTEA_HepaRG_BID: Life Technologies and Expression Analysis (LTEA) Assay for Bcl-2 (BID) gene using HepaRG (AID 2283476)
Summary of the method: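 Transcript levels of BID, measured by qRT-PCR and normalized to three housekeeping genes, were fitted bidirectionally against DMSO controls. Cells were HepaRG, dosed 48 h at up to 100 uM.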

Caspase-3 (Homo sapiens) = Caspase-3 (Homo sapiens) (UniProt P42574); test: LTEA_HepaRG_CASP3: Life Technologies and Expression Analysis (LTEA) Assay for cysteine-aspartic acid protease (CASP3) using HepaRG (AID 2283477)
Chain of Caspase-3 (Homo sapiens) (P42574 whole entry, looked up): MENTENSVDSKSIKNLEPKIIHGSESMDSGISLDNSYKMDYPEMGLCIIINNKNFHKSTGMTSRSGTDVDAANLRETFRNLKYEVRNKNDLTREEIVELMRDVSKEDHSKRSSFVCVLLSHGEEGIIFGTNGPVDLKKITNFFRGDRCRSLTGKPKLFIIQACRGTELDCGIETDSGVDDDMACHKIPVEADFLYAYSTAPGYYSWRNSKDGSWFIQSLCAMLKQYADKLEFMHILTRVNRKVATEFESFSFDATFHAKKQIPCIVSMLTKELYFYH
Summary of the method: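 HepaRG, 48 h exposure, 8 conc. (top 100 uM, half-log steps, duplicate), 0.5% DMSO vehicle; qRT-PCR of CASP3 transcript, housekeeping-normalised (ACTB/GAPDH/POLR2A); bidirectional curve fit vs DMSO baseline.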

[10] = read-out: Cytochrome P450 (CYP24A1), CYP24A1 (gene 1591); test: LTEA_HepaRG_CYP24A1: Life Technologies and Expression Analysis (LTEA) Assay for Cytochrome P450 (CYP24A1) using HepaRG (AID 2283478)
Summary of the method: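 qRT-PCR read-out: CYP24A1 transcript levels normalized to three housekeeping genes, bidirectional curve fits against 0.5% DMSO baseline. Human HepaRG cells treated 48 h with chemicals at eight concentrations from 100 uM in half-log steps.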

[11] = read-out: Cytochrome P450 (CYP1A2), CYP1A2 (gene 1544); test: LTEA_HepaRG_CYP1A2: Life Technologies and Expression Analysis (LTEA) Assay for Cytochrome P450 (CYP1A2) using HepaRG (AID 2283479)
Summary of the method: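 HepaRG, 48 h exposure, top 100 uM, half-log 8-pt, 0.5% DMSO vehicle, duplicates. Readout: TaqMan qRT-PCR of CYP1A2 mRNA, housekeeping-normalized (ACTB/GAPDH/POLR2A). Gain/loss fit relative to DMSO baseline.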

[12] = read-out: cysteine-aspartic acid protease (CASP8), CASP8 (gene 841); test: LTEA_HepaRG_CASP8: Life Technologies and Expression Analysis (LTEA) Assay for cysteine-aspartic acid protease (CASP8) using HepaRG (AID 2283480)
Summary of the method: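 HepaRG, 48 h exposure, duplicate wells; 8 conc, half-log from 100 uM, 0.5% DMSO. Serum-free induction medium. CASP8 mRNA by TaqMan qRT-PCR, norm. ACTB/GAPDH/POLR2A; gain/loss fitted vs DMSO.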

[13] = read-out: Cytochrome P450 (CYP2B6), CYP2B6 (gene 1555); test: LTEA_HepaRG_CYP2B6: Life Technologies and Expression Analysis (LTEA) Assay for Cytochrome P450 (CYP2B6) using HepaRG (AID 2283481)
Summary of the method: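 Read-out is CYP2B6 mRNA by TaqMan qRT-PCR, normalized to three housekeeping genes and fitted bidirectionally against 0.5% DMSO baseline. Human HepaRG cells received test chemicals for 48 h, top concentration 100 uM, half-log dilutions.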

[14] = read-out: Cytochrome P450 2C19 (Homo sapiens) (UniProt P33261); test: LTEA_HepaRG_CYP2C19: Life Technologies and Expression Analysis (LTEA) Assay for CYP2C19 using HepaRG (AID 2283482)
Summary of the method: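 HepaRG, 48 h chemical exposure, 8-pt half-log series from 100 uM in 0.5% DMSO, duplicates. Readout: CYP2C19 mRNA by TaqMan qRT-PCR, housekeeping-normalized. Bidirectional fit vs DMSO baseline; phenobarbital 1mM as induction control.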

CYP2C8 (gene 1558) = test: LTEA_HepaRG_CYP2C8: Life Technologies and Expression Analysis (LTEA) Assay for CYP2C8 using HepaRG (AID 2283483)
Summary of the method: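 CYP2C8 mRNA induction or loss, by qRT-PCR normalized to ACTB/GAPDH/POLR2A, is read in HepaRG cells after 48 h treatment. Concentrations run from 100 uM down in half-log dilutions, with 0.5% DMSO as vehicle and baseline.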

CYP2C9 (gene 1559) = test: LTEA_HepaRG_CYP2C9: Life Technologies and Expression Analysis (LTEA) Assay for CYP2C9 using HepaRG (AID 2283484)
Summary of the method: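 Cells plated 48 h, switched to serum-free induction medium, then treated in duplicate for 48 h at eight concentrations (max 100 uM, 0.5% DMSO). RNA then analysed by qRT-PCR for CYP2C9; curves fitted in both directions relative to DMSO.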

CYP2E1 (gene 1571) = test: LTEA_HepaRG_CYP2E1: Life Technologies and Expression Analysis (LTEA) Assay for CYP2E1 using HepaRG (AID 2283485)
Summary of the method: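 Human liver line HepaRG, plated 48 h, then serum-free induction medium + chemical x 48 h; 8-pt CRC from 100 uM, half-log, 0.5% DMSO, n=2. Readout: CYP2E1 mRNA qRT-PCR vs ACTB/GAPDH/POLR2A; bidirectional fit vs DMSO.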

Measured: AC50

Chain of Apoptosis regulator Bcl-2 (Homo sapiens) (P10415 whole entry, looked up): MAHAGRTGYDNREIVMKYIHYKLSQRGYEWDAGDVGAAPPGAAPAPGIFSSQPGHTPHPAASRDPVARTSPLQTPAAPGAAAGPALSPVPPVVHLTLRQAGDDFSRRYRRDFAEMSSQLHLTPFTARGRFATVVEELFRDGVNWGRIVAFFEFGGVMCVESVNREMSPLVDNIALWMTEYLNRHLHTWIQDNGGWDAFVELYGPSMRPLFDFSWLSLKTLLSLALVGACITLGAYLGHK
Chain of Cytochrome P450 2C19 (Homo sapiens) (P33261 whole entry, looked up): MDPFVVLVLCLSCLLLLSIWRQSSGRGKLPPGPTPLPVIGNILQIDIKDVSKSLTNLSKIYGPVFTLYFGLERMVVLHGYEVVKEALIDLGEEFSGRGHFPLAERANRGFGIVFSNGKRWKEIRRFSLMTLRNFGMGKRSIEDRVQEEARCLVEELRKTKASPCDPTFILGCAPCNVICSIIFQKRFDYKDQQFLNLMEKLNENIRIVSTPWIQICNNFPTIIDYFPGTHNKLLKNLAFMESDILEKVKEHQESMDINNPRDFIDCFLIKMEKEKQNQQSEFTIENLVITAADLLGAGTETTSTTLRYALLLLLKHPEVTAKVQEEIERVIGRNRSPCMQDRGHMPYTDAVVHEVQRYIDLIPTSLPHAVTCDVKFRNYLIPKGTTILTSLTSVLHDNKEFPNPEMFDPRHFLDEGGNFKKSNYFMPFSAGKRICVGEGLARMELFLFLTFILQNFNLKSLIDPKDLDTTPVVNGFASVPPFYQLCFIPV

CCCCCCCCCCCC[N+](C)(C)C
active: [1] 83.3 µM | [2] 77.8 µM | [4] 84.6 µM | BCL2L11 (gene 10018) 90.3 µM | [7] 79.4 µM | [8] 84.4 µM | [13] 92.4 µM | [14] 93.6 µM | CYP2C8 (gene 1558) 78.4 µM | CYP2C9 (gene 1559) 91.4 µM | CYP2E1 (gene 1571) 94.1 µM
inactive: [3] | [5] | [6] | [9] | Caspase-3 (Homo sapiens) | [10] | [11] | [12]

Source: PubChem BioAssay (EPA / NIEHS)
